Results: PubChem BioAssay (NCI)
This is part of a sample that, as a whole, favours compounds with a hit. Of some 83,000 tested, about 20% had one in any assay.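 Note: values are percent growth. 100 is the growth of untreated cells, values between 100 and 0 indicate rising inhibition; between -100 and 0 indicates cell death.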 The source made the active and inactive calls.

Test system: M14 melanoma
Test: NCI-60 one-dose screen, 48 h (100 = growth as untreated, 0 = no growth, -100 = all killed)
Settings: 10 µM unless noted
Method: Growth inhibition of the M14 human tumor cell line is measured as a screen for anti-cancer activity. Cells are grown in 96 well plates and exposed to the test compound for 48 hours. Compounds are tested at a single concentration, which is 10^-5 M for most compounds. The reported endpoint is percent growth (GI% or GIPRCNT), where numbers from 0 - 100% represent growth inhibition, and numbers from -100% - 0 represent cell death. For example, a value of 40 represents 60% growth inhibition. A value of 0 means no net growth occurred over the course of the experiment. A value of -40 indicates 40% of cells at the beginning of the experiment died by the end of the experiment. A value of -100 means all cells are dead at the end of the experiment.
NCI-60 Human Tumor Cell Lines Screen was performed using the standard one-dose NCI protocol, which is described in more detail at https://dtp.cancer.gov/discovery_development/nci-60/default.htm.
Compounds with GIPRCNT values below 10 were considered active. Activity score was based on GIPRCNT using the following formula: […]
Score is 0 for GIPRCNT values of 100 or above, 50 for GIPRCNT values of 0, and 100 for GIPRCNT values of -100.

Row | Structure (SMILES) | growth
1 | CCCCCCCCCCCCNC(=O)[C@H]1CSC(c2ccc(OC)c(F)c2)N1 (stereo not given in full) | -89.6% (active)
2 | COc1ccc2nc3cc(Cl)ccc3c(N3CCN(c4nccc(Nc5ccc(Cl)cc5)n4)CC3)c2c1 | 43.4% (inactive)
3 | O=C(/C=C/c1ccc(B(O)O)cc1)/C=C/c1ccc(B(O)O)cc1 | 20.5% (inactive)
4 | Cc1ccc(C2CC3c4ccccc4C2C2CCCCN32)cc1 (stereo not given) | 94.5% (inactive)
5 | COCCCNc1nc(NC(=O)c2ccc(F)cc2C)cc(-c2cccnc2)n1 | 103% (inactive)
6 | COc1cc(C2CC(=O)c3c(C)nn(-c4nc5ccccc5[nH]4)c3C2)cc(OC)c1OC (stereo not given) | 102% (inactive)
7 | COc1ccc(C(=O)/C=C/c2c[n+](=O)c3ccc(F)cc3n2[O-])cc1 | 101% (inactive)
8 | CC#Cc1nc2ccccc2c(=O)[nH]1 | 51.9% (inactive)
9 | CC/C(=C(\c1ccccc1)c1ccc(OCCNC)cc1)c1ccccc1 | -89.7% (active)
10 | Cc1cccc(NC(=O)c2sc3nc4c(cc3c2N)C(=O)CCC4)c1 | 21.8% (inactive)
11 | CCN(CC)CCCCNc1ccc(NCCCCN(CC)CC)c2c1C(=O)c1ccccc1C2=O | -36.6% (active)
12 | O=C(O)c1c([N+](=O)[O-])cnc2ccccc12 | 93.5% (inactive)
13 | C/C(Cc1ccc(Cl)cc1)=C(\c1ccc(OCCN2CCCCCC2)cc1)c1ccc(OC(=O)Cc2ccccc2)cc1 | 21.8% (inactive)
14 | CCOC(=O)C(CC)n1c(=O)c2cc(OC)c(OC)cc2c2cnc3[nH]ccc3c21 (stereo not given) | 88.5% (inactive)
15 | CCCCN(CCCC)CCC(C)(O)c1cc2ccccc2c2ccccc12 (stereo not given) | 90.7% (inactive)
16 | CN1CCN(Cc2ccc(NC(=O)c3cncc(C#Cc4c(N)ncc5ccc(C#N)cc45)c3)cc2C(F)(F)F)CC1 | -45.5% (active)
17 | COc1cc(/C=N\NC(=O)CN2CCN(c3cc4c(cc3F)c(=O)c(C(=O)N/N=C/c3ccc(O)c(OC)c3)cn4C3CC3)CC2)ccc1O | 80% (inactive)
18 | CC1CN(C(C)C)C(=S)N(c2ccccc2)C1=O (stereo not given) | 93.2% (inactive)
19 | c1ccc(-c2nc(N3CCOCC3)c3c4c(sc3n2)CCCCC4)nc1 | 67.6% (inactive)
20 | Cc1cc(N/N=C/c2nc(-c3ccc(Cl)cc3)oc2C)c2cc(Br)ccc2n1 | 40.6% (inactive)

Row | Structure (SMILES) | growth
21 | COc1ccc(C(=O)c2sc3nc4c(cc3c2N)CCCC4)cc1OC | 27.7% (inactive)
22 | CCCN(CCC)CN(CCC)CCC | 102% (inactive)
23 | COC1/C=C\OC2(C)Oc3c(C)c(O)c4c(O)c(c(CN(C)CCO)c(O)c4c3C2=O)NC(=O)/C(C)=C\C=C/C(C)C(O)C(C)C(O)C(C)C(OC(C)=O)C1C (stereo not given) | 105% (inactive)
24 | CCC(c1ccc(O)cc1)C(CC)c1ccc(O)c(F)c1 (stereo not given) | 80.5% (inactive)
25 | COc1ccc(-c2nn(-c3ccccc3)cc2/C=C/C(=O)OCc2cn(-c3ccc(F)c(Cl)c3)nn2)cc1 | 97.6% (inactive)
26 | COc1ccc(/C=N\NC(=O)CN2CCN(c3cc4c(cc3F)c(=O)c(C(=O)N/N=C/c3ccc(OC)cc3)cn4C3CC3)CC2)cc1 | 92.1% (inactive)
27 | Cc1cc(=O)oc2cc(Oc3nc(-c4ccc(Cl)cc4)cn4c(-c5ccc(Cl)cc5)cnc34)ccc12 | 64.2% (inactive)
28 | CCN(CC)CC(O)c1cc(-c2ccc(Cl)cc2)nc2c(C)c(Cl)ccc12 (stereo not given) | -98.5% (active)
29 | Cc1noc(C)c1-c1cc(O)cc(C(O)c2ccccc2)c1 (stereo not given) | 56% (inactive)
30 | CCCCCn1cnc2c(=S)nc[nH]c21 | 120% (inactive)
31 | CCOC(=O)N1CCN(c2nc(Nc3cc(C)[nH]n3)c3ccccc3n2)CC1 | 61.6% (inactive)
32 | COc1ccc2[nH]c(=O)c(/C=C/C(=O)c3ccc(Nc4nccc(-c5ccc6ccccc6c5)n4)cc3)cc2c1 | 101% (inactive)
33 | O=C(Cc1ccccc1)c1ccc(Cl)cc1 | 101% (inactive)
34 | Clc1nc(Cl)c2c3c(sc2n1)CCCC3 | 21.1% (inactive)
35 | NC1=CSC2=N/C(=C\c3ccc(Cl)cc3)C(=O)N12 | 76.8% (inactive)
36 | N=c1c2ccccc2nc2n1CCCCC2 | 108% (inactive)
37 | O=S(=O)(Nc1ccc(F)c(Cl)c1)c1ccc(-c2cnc(C3CC3)o2)cc1 | 24.8% (inactive)
38 | O=c1c2c3c(sc2n2c(CCl)nnc2n1Cc1ccccc1)CCCC3 | -49.9% (active)
39 | CN1C2CCC1/C(=C\c1ccc(Cl)cc1)C1=C2[C@@H](c2ccc(Cl)cc2)C(C#N)=C(N)O1 (stereo not given in full) | 95.2% (inactive)
40 | CC/C=C\C[C@H](O)C/C=C1/C(=O)C=C[C@@H]1C/C=C\CCCC(N)=O | 1.88% (active)
